Targets with a hit are over-represented here; the source holds about 7,900 in all. About 0.6% of all pairs of compound and target were hits. Unmarked numbers belong to inactive results.
Tests used:
Experiment in all cases: log2 fold change, soluble protein after heating vs DMSO (PISA); higher = thermal stabilisation; K562 cells, 10 uM, 30 min; active = over 0.2 and 3.5 SD of the protein, either way, in both replicates (recomputed)
[1] = compound: CS(=O)(=O)c1ccc(-c2cnc(N)c(C(=O)Nc3ccccc3)n2)cc1
In short: (§1)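 K562 cells at 2×10^6 cells/mL were treated with 10 μM compound for 30 min. Aliquots were heated for 3 min across 48°C-58°C, pooled, and extracted in PBS with 0.5% NP-40 at 4°C; soluble protein was the supernatant after 21,000xg for 90 min. Soluble protein was quantified by TMTpro 16plex LC-MS/MS with channel sums equalised, and reported as log2 fold change in thermal stability against DMSO controls, with values from duplicates.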

crizotinib = compound: C[C@@H](Oc1cc(-c2cnn(C3CCNCC3)c2)cnc1N)c1c(Cl)ccc(F)c1Cl [crizotinib]
In short: as §1

[2] = compound: C[C@@H]1COCCN1C2=NC(=NC(=C2)C3(CC3)S(=O)(=O)C)C4=C5C=CNC5=CC=C4
In short: as §1

[3] = compound: C[C@H](C1=CC=C(C=C1)C(=O)NC2=C3C=CNC3=NC=C2)N
In short: as §1

duvelisib = compound: C[C@H](Nc1ncnc2nc[nH]c12)c1cc2cccc(Cl)c2c(=O)n1-c1ccccc1 [duvelisib]
In short: as §1

gandotinib = compound: Cc1cc(Nc2cc(CN3CCOCC3)c3nc(C)c(Cc4ccc(Cl)cc4F)n3n2)n[nH]1 [gandotinib]
In short: as §1

tozasertib = compound: Cc1cc(Nc2cc(N3CCN(C)CC3)nc(Sc3ccc(NC(=O)C4CC4)cc3)n2)n[nH]1 [tozasertib]
In short: as §1

[4] = compound: Cc1cc(SCc2sc(-c3ccc(C(F)(F)F)cc3)nc2C)ccc1OCC(=O)O
In short: as §1

doramapimod = compound: Cc1ccc(-n2nc(C(C)(C)C)cc2NC(=O)Nc2ccc(OCCN3CCOCC3)c3ccccc23)cc1 [doramapimod]
In short: as §1

ispinesib = compound: Cc1ccc(C(=O)N(CCCN)[C@@H](c2nc3cc(Cl)ccc3c(=O)n2Cc2ccccc2)C(C)C)cc1 [ispinesib]
In short: as §1

bafetinib = compound: Cc1ccc(NC(=O)c2ccc(CN3CC[C@H](N(C)C)C3)c(C(F)(F)F)c2)cc1Nc1nccc(-c2cncnc2)n1 [bafetinib]
In short: as §1

[5] = compound: Cc1cccc(CC(=O)N2CCc3c2ccc(-c2cn(C)c4ncnc(N)c24)c3F)n1
In short: as §1

nilotinib = compound: Cc1cn(-c2cc(NC(=O)c3ccc(C)c(Nc4nccc(-c5cccnc5)n4)c3)cc(C(F)(F)F)c2)cn1 [nilotinib]
In short: as §1

[6] = compound: Cc1nc(Nc2n[nH]c3c2CN(C(=O)N[C@H](CN(C)C)c2ccccc2)C3(C)C)c2sccc2n1
In short: as §1

dasatinib = compound: Cc1nc(Nc2ncc(C(=O)Nc3c(C)cccc3Cl)s2)cc(N2CCN(CCO)CC2)n1 [dasatinib]
In short: as §1

[7] = compound: Cc1ncc(-c2ccnc(Nc3ccc(S(C)(=O)=O)cc3)n2)n1C(C)C
In short: as §1

[8] = compound: Cn1cc(-c2ccc3c(c2)CCN3C(=O)Cc2cccc(C(F)(F)F)c2)c2c(N)ncnc21
In short: as §1

[9] = compound: Cn1cc(-c2ccc3nnc(C(F)(F)c4ccc5ncccc5c4)n3n2)cn1
In short: as §1

tipifarnib = compound: Cn1cncc1[C@@](N)(c1ccc(Cl)cc1)c1ccc2c(c1)c(-c1cccc(Cl)c1)cc(=O)n2C [tipifarnib]
In short: as §1

mubritinib = compound: FC(F)(F)c1ccc(/C=C/c2nc(COc3ccc(CCCCn4ccnn4)cc3)co2)cc1 [mubritinib]
In short: as §1

UniProt Q96SZ6, sequence (Q96SZ6 whole entry, looked up): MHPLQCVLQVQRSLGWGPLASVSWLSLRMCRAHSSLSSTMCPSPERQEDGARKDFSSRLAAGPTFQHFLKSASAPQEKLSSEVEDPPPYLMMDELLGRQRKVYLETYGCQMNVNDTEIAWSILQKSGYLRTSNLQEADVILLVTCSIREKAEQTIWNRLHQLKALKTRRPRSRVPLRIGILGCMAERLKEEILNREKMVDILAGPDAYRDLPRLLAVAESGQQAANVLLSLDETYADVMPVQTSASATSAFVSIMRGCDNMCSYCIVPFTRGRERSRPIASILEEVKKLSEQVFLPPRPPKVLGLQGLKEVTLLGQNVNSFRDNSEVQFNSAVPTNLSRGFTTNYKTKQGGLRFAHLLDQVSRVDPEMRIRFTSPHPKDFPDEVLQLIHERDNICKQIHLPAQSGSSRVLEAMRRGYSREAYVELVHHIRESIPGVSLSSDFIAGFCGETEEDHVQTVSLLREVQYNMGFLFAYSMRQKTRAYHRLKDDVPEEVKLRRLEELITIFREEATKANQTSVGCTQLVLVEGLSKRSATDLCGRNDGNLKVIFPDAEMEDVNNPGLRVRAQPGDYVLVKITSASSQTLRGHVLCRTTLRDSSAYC
UniProt Q14839, sequence (Q14839 whole entry, looked up): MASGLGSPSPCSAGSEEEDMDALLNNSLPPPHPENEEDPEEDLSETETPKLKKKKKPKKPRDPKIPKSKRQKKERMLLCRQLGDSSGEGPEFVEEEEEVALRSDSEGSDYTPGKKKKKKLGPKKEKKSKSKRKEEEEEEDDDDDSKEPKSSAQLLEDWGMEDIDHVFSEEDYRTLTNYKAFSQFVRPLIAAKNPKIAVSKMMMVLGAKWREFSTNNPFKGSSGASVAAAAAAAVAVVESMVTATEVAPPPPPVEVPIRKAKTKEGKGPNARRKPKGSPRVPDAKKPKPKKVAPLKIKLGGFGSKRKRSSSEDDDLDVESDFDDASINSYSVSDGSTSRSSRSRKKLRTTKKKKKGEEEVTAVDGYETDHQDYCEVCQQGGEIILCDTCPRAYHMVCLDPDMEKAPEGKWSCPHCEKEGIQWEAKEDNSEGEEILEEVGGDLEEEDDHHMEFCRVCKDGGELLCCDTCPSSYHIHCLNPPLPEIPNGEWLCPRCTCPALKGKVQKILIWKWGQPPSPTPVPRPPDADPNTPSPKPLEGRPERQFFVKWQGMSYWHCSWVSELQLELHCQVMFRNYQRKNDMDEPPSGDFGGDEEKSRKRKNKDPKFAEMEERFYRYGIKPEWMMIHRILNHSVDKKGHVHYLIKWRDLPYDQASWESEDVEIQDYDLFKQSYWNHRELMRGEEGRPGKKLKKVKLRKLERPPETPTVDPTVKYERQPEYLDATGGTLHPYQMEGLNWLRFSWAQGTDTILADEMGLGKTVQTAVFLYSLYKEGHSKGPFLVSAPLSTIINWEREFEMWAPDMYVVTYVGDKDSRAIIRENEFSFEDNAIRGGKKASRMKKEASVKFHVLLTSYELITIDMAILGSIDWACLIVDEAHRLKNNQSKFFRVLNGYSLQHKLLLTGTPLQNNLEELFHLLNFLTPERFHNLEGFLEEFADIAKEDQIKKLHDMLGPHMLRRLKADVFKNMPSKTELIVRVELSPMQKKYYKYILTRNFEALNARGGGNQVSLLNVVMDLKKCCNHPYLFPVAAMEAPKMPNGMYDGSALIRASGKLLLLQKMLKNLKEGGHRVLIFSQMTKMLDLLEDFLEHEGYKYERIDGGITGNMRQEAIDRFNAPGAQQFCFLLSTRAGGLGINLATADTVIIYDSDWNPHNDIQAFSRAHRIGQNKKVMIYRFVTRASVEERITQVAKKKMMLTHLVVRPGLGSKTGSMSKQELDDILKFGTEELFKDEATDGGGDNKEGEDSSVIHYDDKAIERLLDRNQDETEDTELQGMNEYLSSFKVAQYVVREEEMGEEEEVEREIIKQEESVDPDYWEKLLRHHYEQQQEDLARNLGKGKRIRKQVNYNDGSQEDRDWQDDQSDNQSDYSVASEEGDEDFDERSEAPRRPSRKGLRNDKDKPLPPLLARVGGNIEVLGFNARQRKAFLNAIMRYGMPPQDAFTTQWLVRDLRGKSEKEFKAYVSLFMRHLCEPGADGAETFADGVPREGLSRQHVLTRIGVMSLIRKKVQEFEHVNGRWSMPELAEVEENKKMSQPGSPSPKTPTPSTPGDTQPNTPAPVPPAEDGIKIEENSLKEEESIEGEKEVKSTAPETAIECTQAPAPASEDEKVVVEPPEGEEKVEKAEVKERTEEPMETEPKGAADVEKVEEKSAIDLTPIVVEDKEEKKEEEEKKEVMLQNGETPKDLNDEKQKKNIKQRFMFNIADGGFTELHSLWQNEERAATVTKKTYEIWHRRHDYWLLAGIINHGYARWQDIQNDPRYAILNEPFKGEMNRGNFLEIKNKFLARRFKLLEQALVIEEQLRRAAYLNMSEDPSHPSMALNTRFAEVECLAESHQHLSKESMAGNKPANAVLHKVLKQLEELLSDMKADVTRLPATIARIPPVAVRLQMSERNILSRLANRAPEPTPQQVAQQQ
UniProt Q9UNS2, sequence (Q9UNS2 whole entry, looked up): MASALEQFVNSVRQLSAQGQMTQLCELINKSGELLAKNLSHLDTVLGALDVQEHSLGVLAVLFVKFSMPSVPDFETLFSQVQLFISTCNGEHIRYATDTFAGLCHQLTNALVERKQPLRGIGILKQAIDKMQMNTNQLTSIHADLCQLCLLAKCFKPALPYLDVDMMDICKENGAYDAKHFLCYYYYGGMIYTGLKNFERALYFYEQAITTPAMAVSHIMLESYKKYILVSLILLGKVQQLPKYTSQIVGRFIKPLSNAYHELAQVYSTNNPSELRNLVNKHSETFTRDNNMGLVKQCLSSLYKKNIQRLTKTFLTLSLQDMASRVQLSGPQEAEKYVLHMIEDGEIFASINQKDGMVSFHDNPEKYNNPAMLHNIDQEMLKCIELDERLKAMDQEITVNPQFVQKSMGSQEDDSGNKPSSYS
UniProt P21127, sequence (P21127 whole entry, looked up): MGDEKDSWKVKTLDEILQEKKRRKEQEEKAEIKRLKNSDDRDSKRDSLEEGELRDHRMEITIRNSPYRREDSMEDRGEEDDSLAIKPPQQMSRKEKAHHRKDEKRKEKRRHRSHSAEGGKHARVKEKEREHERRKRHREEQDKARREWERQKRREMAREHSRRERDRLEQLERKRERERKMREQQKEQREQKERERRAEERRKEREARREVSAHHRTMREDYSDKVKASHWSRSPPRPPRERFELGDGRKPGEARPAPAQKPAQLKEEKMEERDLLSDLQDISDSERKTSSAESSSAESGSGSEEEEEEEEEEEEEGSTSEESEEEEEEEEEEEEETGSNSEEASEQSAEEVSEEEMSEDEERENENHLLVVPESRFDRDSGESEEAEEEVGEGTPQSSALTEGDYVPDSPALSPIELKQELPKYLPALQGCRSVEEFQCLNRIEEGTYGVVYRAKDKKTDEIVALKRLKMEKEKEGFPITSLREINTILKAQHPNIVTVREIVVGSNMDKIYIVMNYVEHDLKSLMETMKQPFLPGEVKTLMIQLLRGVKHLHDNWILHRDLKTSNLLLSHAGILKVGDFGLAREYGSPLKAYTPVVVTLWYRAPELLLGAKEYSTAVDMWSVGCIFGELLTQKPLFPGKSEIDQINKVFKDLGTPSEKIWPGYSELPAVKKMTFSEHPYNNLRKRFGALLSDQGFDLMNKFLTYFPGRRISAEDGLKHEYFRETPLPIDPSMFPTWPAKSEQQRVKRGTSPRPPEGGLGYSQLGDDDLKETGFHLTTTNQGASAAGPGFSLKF
UniProt Q96CF2, sequence (Q96CF2 whole entry, looked up): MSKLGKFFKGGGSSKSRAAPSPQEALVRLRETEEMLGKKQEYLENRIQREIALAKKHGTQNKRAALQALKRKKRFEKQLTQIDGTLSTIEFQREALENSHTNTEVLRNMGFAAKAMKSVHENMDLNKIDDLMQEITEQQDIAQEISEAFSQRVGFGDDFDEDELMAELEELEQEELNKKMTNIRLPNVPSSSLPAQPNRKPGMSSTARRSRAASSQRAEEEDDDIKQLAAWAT
UniProt P20674, sequence (P20674 whole entry, looked up): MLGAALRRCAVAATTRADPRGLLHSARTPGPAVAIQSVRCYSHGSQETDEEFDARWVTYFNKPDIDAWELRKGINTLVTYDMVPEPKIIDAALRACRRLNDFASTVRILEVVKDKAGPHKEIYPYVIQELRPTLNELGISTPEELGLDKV
UniProt P51790, sequence (P51790 whole entry, looked up): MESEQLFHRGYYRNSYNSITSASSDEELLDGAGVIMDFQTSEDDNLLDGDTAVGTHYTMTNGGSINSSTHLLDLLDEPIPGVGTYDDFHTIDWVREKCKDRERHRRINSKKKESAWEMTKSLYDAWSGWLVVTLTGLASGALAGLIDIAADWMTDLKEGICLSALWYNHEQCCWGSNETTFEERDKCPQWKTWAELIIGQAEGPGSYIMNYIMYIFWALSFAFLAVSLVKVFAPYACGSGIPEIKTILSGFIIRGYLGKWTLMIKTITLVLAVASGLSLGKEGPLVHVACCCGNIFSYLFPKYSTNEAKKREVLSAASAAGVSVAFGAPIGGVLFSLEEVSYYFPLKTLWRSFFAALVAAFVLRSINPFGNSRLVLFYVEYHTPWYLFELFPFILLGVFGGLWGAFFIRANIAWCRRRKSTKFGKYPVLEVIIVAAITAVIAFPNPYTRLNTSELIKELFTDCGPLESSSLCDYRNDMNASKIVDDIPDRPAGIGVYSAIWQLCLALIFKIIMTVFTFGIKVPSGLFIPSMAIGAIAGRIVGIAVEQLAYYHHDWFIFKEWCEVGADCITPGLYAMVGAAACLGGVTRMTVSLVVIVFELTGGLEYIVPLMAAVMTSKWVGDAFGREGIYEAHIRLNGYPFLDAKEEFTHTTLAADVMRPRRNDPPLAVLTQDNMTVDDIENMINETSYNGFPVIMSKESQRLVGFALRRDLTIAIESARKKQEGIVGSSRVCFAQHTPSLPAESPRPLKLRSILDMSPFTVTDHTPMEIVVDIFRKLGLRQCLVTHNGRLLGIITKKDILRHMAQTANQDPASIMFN

Row | Target | log2 fold change [1] | log2 fold change (crizotinib) | log2 fold change [2] | log2 fold change [3] | log2 fold change (duvelisib) | log2 fold change (gandotinib) | log2 fold change (tozasertib) | log2 fold change [4] | log2 fold change (doramapimod) | log2 fold change (ispinesib) | log2 fold change (bafetinib) | log2 fold change [5] | log2 fold change (nilotinib) | log2 fold change [6] | log2 fold change (dasatinib) | log2 fold change [7] | log2 fold change [8] | log2 fold change [9] | log2 fold change (tipifarnib) | log2 fold change (mubritinib)
1 | CIT isoform 4 (UniProt O14578) | -0.023 | -0.077 | -0.013 | 0.08 | 0.064 | -0.001 | 0.093 | -0.033 | 0.026 | 0.072 | -0.01 | 0.07 | -0.049 | -0.065 | -0.064 | -0.03 | 0.006 | -0.075 | -0.009 | 0.031
2 | CNOT4 isoform 6 (UniProt O95628) | 0.007 | 0.031 | 0.056 | -0.076 | 0.06 | -0.005 | -0.009 | 0.014 | -0.02 | 0.066 | -0.088 | -0.036 | -0.024 | -0.042 | -0.034 | -0.003 | 0.021 | 0.033 | 0.027 | 0.023
3 | CDK13 (UniProt Q14004) | -0.075 | -0.124 | -0.036 | 0.095 | 0.043 | -0.414 (active) | -0.118 | 0.141 | -0.006 | 0.063 | 0.092 | -0.018 | -0.024 | -0.149 | -0.089 | -0.108 | -0.028 | -0.098 | 0.069 | 0.023
4 | CHMP4C (UniProt Q96CF2) | -0.044 | -0.007 | -0.256 | -0.003 | 0.067 | 0.073 | -0.024 | 0.03 | -0.046 | -0.079 | -0.01 | -0.003 | -0.03 | -0.021 | -0.027 | 0 | -0.008 | 0.041 | -0.015 | 0.039
5 | CA8 (UniProt P35219) | 0.003 | -0.008 | 0.117 | -0.06 | 0.1 | -0.064 | 0.122 | 0.096 | -0.066 | 0.103 | -0.042 | 0.079 | 0.006 | -0.017 | -0.187 | -0.01 | 0.083 | -0.063 | -0.064 | 0.06
6 | CHEK1 (UniProt O14757) | 0.011 | -0.116 | 0.044 | 0.049 | 0.059 | -0.122 | -0.023 | 0.008 | -0.009 | 0.039 | -0.053 | 0.02 | -0.05 | -1.17 (active) | -0.064 | 0.002 | 0.021 | -0.022 | 0.005 | 0.048
7 | CPSF6 isoform 2 (UniProt Q16630) | -0.014 | -0.025 | 0.075 | -0.292 (active) | -0.004 | -0.034 | -0.03 | -0.012 | 0.004 | 0.11 | 0.079 | -0.136 | 0.06 | -1.43 (active) | 0.009 | 0.014 | 0.039 | -0.008 | 0.031 | 0.006
8 | CHD4 isoform 2 (UniProt Q14839) | -0.02 | -0.08 | 0.098 | 0.057 | -0.021 | -0.009 | 0.233 | 0.186 | 0.014 | -0.05 | 0.068 | -0.018 | -0.143 | -0.267 | -0.059 | -0.137 | -0.063 | -0.002 | -0.083 | -0.06
9 | CDK5RAP1 (UniProt Q96SZ6) | 0.005 | 0.041 | 0.033 | 0.031 | -0.006 | 0.033 | 0.003 | -0.025 | 0.05 | 0.048 | -0.052 | -0.058 | 0 | -0.008 | 0.175 | -0.006 | 0.044 | 0.017 | 0.031 | -0.03
10 | COPS3 (UniProt Q9UNS2) | 0.018 | 0.003 | 0.047 | -0.023 | -0.003 | -0.087 | 0 | -0.006 | -0.015 | 0.024 | -0.05 | -0.027 | 0.006 | 0.004 | -0.02 | -0.012 | 0.014 | 0.04 | 0.004 | 0.023
11 | CDK12 (UniProt Q9NYV4) | -0.056 | -0.054 | -0.362 | 0.376 | -0.161 | -1.11 (active) | -0.125 | 0.051 | 0.299 | 0 | 0.298 | 0.079 | 0.136 | -0.631 (active) | 0.23 | -0.301 | -0.484 | -0.123 | 0.156 | -0.043
12 | COX5A (UniProt P20674) | -0.011 | 0.245 | 0.109 | -0.092 | 0.249 | 0.12 | 0.029 | 0.011 | -0.039 | 0.411 (active) | -0.079 | -0.003 | 0.067 | -0.023 | 0.06 | -0.067 | 0.109 | 0.422 (active) | 0.103 | 0.021
13 | CDC37L1 (UniProt Q7L3B6) | 0.007 | 0.036 | 0.148 | -0.013 | -0.039 | -0.091 | -0.093 | 0.117 | -0.036 | 0.005 | -0.215 | 0.027 | -0.026 | -0.167 | -0.088 | 0.022 | 0.018 | 0.121 | 0.034 | 0.172
14 | CSNK2A2 (UniProt P19784) | 0.068 | -0.132 | 0.039 | -0.234 (active) | 0.032 | -0.097 | -0.029 | 0.013 | 0.007 | 0.084 | -0.042 | -0.008 | -0.009 | 0.016 | -0.056 | -0.019 | -0.009 | 0.038 | -0.033 | -0.019
15 | CLCN3 isoform 2 (UniProt P51790) | -0.008 | -0.074 | 0.09 | -0.142 | 0.015 | 0.02 | 0.002 | -0.011 | 0.009 | -0.25 | -0.044 | 0.076 | -0.016 | 0.034 | 0.027 | 0.017 | 0.017 | 0.027 | 0.004 | -0.004
16 | CDK11B (UniProt P21127) | 0.025 | 1.24 (active) | 0.052 | 0.166 | 0.099 | 0.105 | 0.018 | 0.007 | 0 | 0.022 | 0.027 | -0.009 | 0.106 | -0.038 | 0.014 | -0.036 | 0.007 | 0.228 | 0.104 | 0.085

From the supplement of paper PMC10849652
